These results are taken from PubChem BioAssay (Tox21).

The nature of assay [1]: qHTS assay for small molecule agonists of the p53 signaling pathway (AID 651631; calls by dose curve; further: nearly all actives have a fitted effect of over 15% in size). Summed up:
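HCT-116 cells carrying a beta-lactamase reporter under p53 response elements were dosed with compound for 16 h at 37 °C. LiveBLAzer B/G FRET substrate was then added for 2 h at room temperature, and fluorescence intensity was read to detect pathway agonism.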
A general note: qHTS replaces the single test concentration by a dilution series.

Assay [2] is described as follows: qHTS assay for small molecule agonists of the p53 signaling pathway - cell viability (AID 651633; calls by dose curve;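 further: p53RE-bla HCT reporter cells with a stable beta-lactamase p53 reporter; nearly all actives have a fitted effect of over 30% in size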). The method, boiled down: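 p53RE-bla cells were treated with compound for 16 hours at 37 C. Cytotoxicity was then measured as CellTiter-Glo luminescence after 30 min at room temperature.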
Assay [3] is described as follows: qHTS assay for small molecules that induce genotoxicity in human embryonic kidney cells expressing luciferase-tagged ATAD5 - cell viability (AID 651634; calls by dose curve; further: nearly all actives have a fitted effect of over 25% in size). The method, boiled down: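 Seeding of 2,000 HEK293T ATAD5-luciferase cells per well preceded pin-tool compound transfer. Plates sat 15.5 hr at 37C under 5% CO2, then fluorescence was read after 30 min with CellTiter-Fluor.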

Assay [4] can be described thus: qHTS assay for small molecule disruptors of the mitochondrial membrane potential - cell viability (AID 720634; calls by dose curve;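 further: human HepG2 liver cancer cells; nearly all actives have a fitted effect of over 20% in size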). Summed up:
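Measuring cytotoxicity alongside mitochondrial potential, the screen quantified ATP by luminescence in HepG2 cells after 1 hr compound incubation and a 30 min room-temperature CellTiter-Glo step.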

The nature of assay [5]: qHTS assay to test for compound auto fluorescence at 590 nm (red) in HepG2 cells (AID 720674). Summed up: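 Fluorescence at 590 nm emission following 540 nm excitation was recorded from HepG2 wells one hour after compound transfer, with DMSO-only wells as vehicle and Rose Bengal sodium equivalency as the scale.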
The nature of assay [6]: qHTS assay to test for compound auto fluorescence at 535 nm (green) in HepG2 cells (AID 720675).
Assay [7] can be described thus: qHTS assay to test for compound auto fluorescence at 460 nm (blue) in HEK293 cells (AID 720678). The method, boiled down:
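HEK293, 2,000 cells/well, 10% dialyzed FBS; attach 4-5 hr 37C; pin compound or DMSO; o/n 37C/5% CO2; fluorescence 405/460 nm; triamterene-equivalent units.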

A short description of assay [8]: qHTS assay to test for compound auto fluorescence at 535 nm (green) in HEK293 cells (AID 720680).
Assay [9] can be described thus: qHTS assay to test for compound auto fluorescence at 460 nm (blue) in HEK293 cell free culture (AID 720681). Summed up:
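Compounds were added to cell-free DMEM with 10% FBS and fluorescence read directly. The blue channel used 405 nm excitation and 460 nm emission, with triamterene as the reference fluorophore.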

Assay [10] can be described thus: qHTS assay to test for compound auto fluorescence at 535 nm (green) in HEK293 cell free culture (AID 720682). Summed up:
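Green-label autofluorescence (485 nm excitation, 535 nm emission) measured on compound added to cell-free culture medium (DMEM, 10% FBS). Output is expressed relative to fluorescein.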

Assay [11] is described as follows: qHTS assay to test for compound auto fluorescence at 590 nm (red) in HEK293 cell free culture (AID 720683). The method, boiled down: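 Cell-free wells of DMEM with 10% FBS received compound, and intrinsic fluorescence was read at excitation/emission 540/590 nm. Values expressed as equivalence to Rose Bengal sodium.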
Assay [12] can be described thus: qHTS assay to test for compound auto fluorescence at 590 nm (red) in HepG2 cell free culture (AID 720684). The method, boiled down:
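Compounds are added to culture medium (MEM, 10% FBS) lacking cells, then fluorescence is read at excitation 540 nm, emission 590 nm, with Rose Bengal sodium as the equivalency standard.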

A short description of assay [13]: qHTS assay to test for compound auto fluorescence at 460 nm (blue) in HepG2 cell free culture (AID 720685). The method, boiled down: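 Compound (23 nL) or DMSO pinned into cell-free MEM with 10% FBS; blue fluorescence read at 405/460 nm excitation/emission, expressed as auto-fluorescence equivalency to triamterene.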
Assay [14] can be described thus: qHTS assay to test for compound auto fluorescence at 535 nm (green) in HepG2 cell free culture (AID 720686).
Assay [15] deals with Glucocorticoid receptor (Homo sapiens) (UniProt P04150). Kind of assay: qHTS assay to identify small molecule agonists of the glucocorticoid receptor (GR) signaling pathway (AID 720691; active means well fitted activation curve with a large enough effect in the signal ratio in the repeat runs, not every such curve was filed as active; the % refers to the signal ratio; further: potency means the concentration at half of the fitted maximal effect). The following applies: GR-bla HeLa, beta-lactamase reporter ratio, 18 h; activation: at 62.4 µM (top of the series). The method, boiled down: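 Reporter read-out: fluorescence intensity following 2 h room-temperature LiveBLAzer B/G FRET substrate loading. Prior step: GR-bla HeLa cells held 4 h, then treated 18 h at 37 C.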

Assay [16] is described as follows: qHTS assay for small molecule disruptors of the mitochondrial membrane potential (AID 720635). Further: potency means the concentration at half of the fitted maximal effect. The method, boiled down:
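HepG2 cells exposed to compound 1 hr at 37C, then Mito-MPS dye 30 min. Ratio read of aggregate (540/590 nm) versus monomer (490/535 nm) fluorescence.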

Assay [17] in a line: qHTS assay to test for compound auto fluorescence at 590 nm (red) in HEK293 cells (AID 720679). The method, boiled down: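 Intensity at 540nm excitation and 590nm emission is reported as Rose Bengal sodium-equivalent autofluorescence. Measurements followed overnight exposure (37C, 5% CO2) of HEK293 cells, 2,000 per well, to 23 nL compound.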
Assay [18] has as its target Glucocorticoid receptor (Homo sapiens) (UniProt P04150). In words: qHTS assay to identify small molecule antagonists of the glucocorticoid receptor (GR) signaling pathway (AID 720692; active means well fitted inhibition curve with a large enough effect in the signal ratio in the repeat runs, not every such curve was filed as active; the % refers to the signal ratio). Summed up:
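Dexamethasone (5 nM final) stimulated a stably integrated GRE-beta-lactamase reporter in HeLa cells during 18 h co-incubation with compounds; signal was quantified as fluorescence intensity of B/G FRET substrate after 2 h.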

Assay [19] can be described thus: qHTS assay to test for compound auto fluorescence at 460 nm (blue) in HepG2 cells (AID 720687). The method, boiled down:
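HepG2 cells in MEM with 10% FBS, attached overnight at 37 C, were exposed to compound or DMSO for 1 hr at 37 C, 5% CO2. Blue fluorescence was read at 405/460 nm, with triamterene as reference fluorophore.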

Several values for one entry are separate records, joined by “and”; a condition that tells them apart may be missing. Identical values can stand only once. Values without a mark were called inactive. Records with an inconclusive call do not appear. Activity calls are given as the source filed them. Unless noted, the call rests on the fitted dose curve; in most records, active means well fitted curve in the direction sought with a large enough effect in the repeat runs; inconclusive means weak or mixed curves; inactive means no such curve, though single readings can be large; an effect the other way counts as inactive or inconclusive.

Sequence of Glucocorticoid receptor (Homo sapiens) (P04150 whole entry, looked up): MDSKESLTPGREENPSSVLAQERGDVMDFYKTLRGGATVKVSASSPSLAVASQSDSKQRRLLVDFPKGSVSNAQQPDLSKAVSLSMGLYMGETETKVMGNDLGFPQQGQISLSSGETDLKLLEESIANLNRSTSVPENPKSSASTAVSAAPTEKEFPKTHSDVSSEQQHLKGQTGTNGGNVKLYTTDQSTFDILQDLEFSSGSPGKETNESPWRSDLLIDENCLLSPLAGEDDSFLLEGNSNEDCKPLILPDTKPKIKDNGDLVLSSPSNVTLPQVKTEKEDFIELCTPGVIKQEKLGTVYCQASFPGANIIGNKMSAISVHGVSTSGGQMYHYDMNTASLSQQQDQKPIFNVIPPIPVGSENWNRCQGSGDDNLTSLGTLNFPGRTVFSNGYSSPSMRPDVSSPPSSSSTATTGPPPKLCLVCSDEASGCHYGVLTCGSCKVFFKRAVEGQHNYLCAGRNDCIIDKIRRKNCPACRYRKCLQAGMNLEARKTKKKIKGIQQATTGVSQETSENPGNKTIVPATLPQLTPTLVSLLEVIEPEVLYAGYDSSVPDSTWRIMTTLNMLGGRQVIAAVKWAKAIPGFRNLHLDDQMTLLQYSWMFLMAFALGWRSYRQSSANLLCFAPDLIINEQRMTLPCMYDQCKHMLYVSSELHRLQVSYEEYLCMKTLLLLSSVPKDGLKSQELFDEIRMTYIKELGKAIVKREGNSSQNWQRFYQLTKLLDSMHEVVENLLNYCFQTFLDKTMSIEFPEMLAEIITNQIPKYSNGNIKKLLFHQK

Regarding `CCOC(=O)NNc1nncc2ccccc12`, the Potency entry in [1], in assay [2], in [3], in assay [4] and in assay [15] was “inactive” each time. For the same compound, the compound was called inactive in [5], in assay [6], in assay [7], in assay [8], in assay [9] and in assay [10]. For the same compound, the compound was called inactive in assay [11], in [12], in [13] and in assay [14].
Regarding `Oc1cccc2ccccc12`, the Potency result in assay [1], in assay [2], in [3], in assay [15] and in assay [18] was “inactive” each time. The Potency in [16] is 28 µM (active) and 19.3 µM (active). The compound was classed as inactive in assay [5], in [6], in assay [7], in [17], in assay [8] and in [9]. For the same compound, the call in assay [10], in assay [11], in [12] and in assay [13] was inactive.
Take `CC(=O)c1ccccc1`: the Potency entry in assay [1], in [2], in assay [3] and in [4] was “inactive” throughout. The compound was called inactive in assay [5], in assay [6], in assay [7], in [8], in [9] and in assay [10]. Also, the compound was called inactive in assay [11], in assay [12] and in assay [14].
With `CC(=O)OCC(=O)[C@@]12N=C(C)O[C@@H]1C[C@H]1[C@@H]3CCC4=CC(=O)C=C[C@]4(C)[C@H]3[C@@H](O)C[C@@]12C`, the Potency entry in assay [1], in assay [2], in assay [3] and in assay [4] was “inactive” each time. The call in [5], in assay [6], in [7], in assay [17], in [8] and in assay [9] was inactive. The outcome in [10], in [11], in [12], in assay [13] and in assay [14] was inactive. Moreover, the Potency in [15] is 425 nM (active) and 155 nM (active).
Consider `CCCCCCCCCCCCc1ccccc1`, for which the Potency result in assay [1], in assay [2], in [3] and in assay [4] was “inactive” each time. Further, the call in assay [5], in assay [6], in assay [7], in [17], in assay [8] and in [9] was inactive. The outcome in assay [10], in [11], in assay [12], in [13], in assay [14] and in assay [19] was inactive.
`CC(C)CC(=O)CC(C)C`: the Potency result in assay [1], in [2], in [3] and in assay [4] was “inactive” each time. For the same compound, the compound was classed as inactive in assay [5], in [6], in assay [7], in [17], in assay [8] and in [9]. Further, the result in assay [10], in assay [11], in [12], in assay [13] and in assay [19] was inactive.
As for `C#CCN(C)Cc1ccccc1`, the Potency entry in [1], in assay [2], in [3], in assay [4], in assay [16] and in [15] was “inactive” in each case. In [18], the Potency result is “inactive”. The outcome in assay [5], in assay [6], in [7], in assay [17], in assay [8] and in assay [9] was inactive. Also, the compound was called inactive in assay [10], in assay [11], in assay [12], in assay [14] and in assay [19].
Take `ON=C1CCCCC1`: the Potency result in assay [1], in assay [2], in [3], in assay [4], in assay [16] and in assay [15] was “inactive” throughout. In addition, the Potency entry in assay [18] is “inactive”. Moreover, the compound was called inactive in assay [5], in assay [6], in assay [7], in assay [8], in assay [9] and in [10]. For the same compound, the call in assay [11], in [12] and in assay [19] was inactive.
As for `CCCCN(CCCC)CCCC`, the Potency entry in assay [1], in [2], in assay [3], in assay [15] and in assay [18] was “inactive” each time. In addition, the result in assay [5], in assay [6], in [7], in [17], in assay [8] and in [9] was inactive. The result in [10], in assay [11], in assay [12] and in assay [13] was inactive.
